In PubChem BioAssay AID504843 (Broad Institute, 2011):
The campaign covered roughly 1,200 compounds. About 360 (30%) were called active. The rule behind the calls is not given here. A selection follows. Results with a measured potency or affinity are listed apart.

Test: bacterial growth inhibition, dose response, counter-screen, BacTiter-Glo luminescence, cherry-picked samples (AID 504843);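 note: growth measured after 8 h incubation at 30 °C; 0% = median of sample compound wells and -100% = antibiotic control wells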
Conditions: BacTiter-Glo ATP luminescence; series mostly up to 15 µM; activity change, negative = inhibition: at the top concentration

SMILES	activity change, negative = inhibition
COc1ccc(-n2c(Cc3cccn3C)nnc2SCC(=O)NCc2ccc(F)cc2)cc1	-10.8% (inactive)
CC(=O)c1ccc(NC(=O)CSc2nnc(C3CC3)n2C2CC2)cc1	-7.46% (inactive)
Cc1ccc2cc(CCNC(=O)C(=O)c3c(C)[nH]c4ccccc34)c(=O)[nH]c2c1	-3.49% (inactive)
O=C(Nc1ccc(F)cc1)Nc1cc(S(=O)(=O)N2CCOCC2)ccc1N1CCCC1	4.61% (inactive)
O=C(/C=C/c1ccccc1)Nc1cc(S(=O)(=O)N2CCOCC2)ccc1N1CCCC1	-3.5% (inactive)
CC(Sc1ccsc1[N+](=O)[O-])C(=O)N1CCN(c2ccccn2)CC1 (stereo not given)	-3.67% (inactive)
Nc1ccn(CC(=O)N2CCN(c3ccccn3)CC2)c(=O)n1	-4.25% (inactive)
COC(CNc1ncnc2sc(-c3ccccc3)cc12)OC	-3.03% (inactive)
Cc1cccc(-c2nnc(-c3cccc(NC(=O)Cc4cccs4)c3)o2)c1	9.27% (inactive)
O=C(CSc1nnc(-c2cccnc2)o1)Nc1ccc(Cl)cc1	-0.908% (inactive)
CSc1cccc(NC(=O)CN(C)S(=O)(=O)c2cnc[nH]2)c1	-5.56% (inactive)
C[C@H](NC(=O)c1nc[nH]c1C(=O)NCCCCCNC(=O)OC(C)(C)C)c1ccccc1	-1.97% (inactive)
CC1CCN(C(=O)c2[nH]cnc2C(=O)N[C@@H](C)C(=O)OC(C)(C)C)CC1	12.1% (inactive)
CCCCCCCN(c1ccccc1)[C@@H]1C[C@H]2CCCC(=O)N3CC[C@@H](C1)[C@@H]23	14.7% (inactive)
CCOC(=O)c1c(C)[nH]c(C(=O)N(C)Cc2cccc(OC)c2OC)c1C	1.41% (inactive)
O=C1CN2C(=Nc3ccc(Br)cc3C2c2ccccc2)CCN1 (stereo not given)	-8.09% (inactive)
CC[C@H]1OC(=O)[C@H](C)[C@@H](O[C@H]2C[C@@](C)(OC)[C@@H](O)[C@H](C)O2)[C@H](C)[C@@H](O[C@@H]2O[C@H](C)C[C@H](N(C)C)[C@H]2O)[C@](C)(O)C[C@@H](C)CN(C)[C@H](C)[C@@H](O)[C@]1(C)O	3.48% (inactive)
O=[N+]([O-])c1ccc(/C=N/n2c(CO)nc3ccccc32)s1	8.29% (inactive)
Cc1nn(-c2ccccc2)c2nc3c(cc12)C(=O)CCC3	-3.6% (inactive)
O=C(CN1CCC(n2nnc3cc(F)ccc32)CC1)NCc1ccco1	19.3% (inactive)
Nc1nc2n(n1)C(c1cccc(Br)c1)CC(c1ccccc1)N2 (stereo not given)	16.8% (inactive)
Nc1ccccc1S(=O)(=O)NC1=NCCCCC1	-0.169% (inactive)
CCOc1ccc(-c2c(C(=O)N/N=C/c3c[nH]c4ccccc34)nnn2-c2nonc2N)cc1	-17.8% (inactive)
Cc1ccc(NC(=O)c2ncn(CCCNCc3ccccn3)n2)cc1C	11.9% (inactive)
Cc1ccc(NC(=O)NCc2ccccn2)cc1Cl	5.48% (inactive)

SMILES	activity change, negative = inhibition
COc1ccc(CN2CCN(C(=O)C3CCC(CNS(=O)(=O)c4ccccc4)CC3)CC2)c(OC)c1OC (stereo not given)	-7.46% (inactive)
Cc1nc2ncnn2c(C)c1CCC(=O)N1CCCCC1	-5.84% (inactive)
COc1ccc(Nc2cc(C)nc3nc(C)nn23)c(OC)c1	-1.6% (inactive)
CSc1ccc(NC(=O)N2CCN(c3nc4ccccc4s3)CC2)cc1	11.1% (inactive)
O=C(Cn1cc([N+](=O)[O-])cn1)N1CCN(c2ccccc2)CC1	-8.94% (inactive)
COCCC1CCCCN1C(=O)c1cccc(OC2CCN(S(C)(=O)=O)CC2)c1 (stereo not given)	5.98% (inactive)
CCN1CCN(CCCNc2ncnc3nc[nH]c23)CC1	-22.4% (inactive)
C1=C(CCNc2ncnc3c2cnn3-c2ccccc2)CCCC1	9.72% (inactive)
COc1ccc(-c2c(-c3cc(OC)cc(OC)c3)n(C)c3ccc(-c4ccc(S(N)(=O)=O)cc4)cc23)cc1	4.16% (inactive)
CC(C)c1ccc(C(=O)CN2C(=O)NC3(CCc4ccccc43)C2=O)cc1 (stereo not given)	23.7% (inactive)
Cc1nc(Cl)c(C(=O)NCc2ccccc2)c(C)c1Cl	-15% (inactive)
C#CCOCCOCCOCCNc1nc(N2CCN(C(=O)Cn3cc(CC(C)O)nn3)CC2)nc(N2CCN(C(=O)[C@H](CCCCN)n3cc(CCCC)nn3)CC2)n1 (stereo not given in full)	17.3% (inactive)
O=C(C1CCCO1)N1CCN(c2c3c(nc4cc(-c5ccc(F)cc5)nn24)CCC3)CC1 (stereo not given)	-10.4% (inactive)
Nc1nc(CN2CCCCC2)cs1	-6.99% (inactive)
O=C(NCc1ccccc1)C(=O)NCC1OCCN1S(=O)(=O)c1ccc([N+](=O)[O-])cc1 (stereo not given)	-9.98% (inactive)
Nc1nc(NCC2CCCO2)nc(Nc2cccc(Cl)c2)c1[N+](=O)[O-] (stereo not given)	-11.3% (inactive)
COC(=O)c1ccc(Cl)cc1NC(=O)/C=C/c1ccc(C)o1	-1.54% (inactive)
CC(NC(=O)c1ccc([N+](=O)[O-])cc1[N+](=O)[O-])c1ccc(-c2ccccc2)cc1 (stereo not given)	-11.2% (inactive)
O=C(Nc1ccc(F)cc1)C1CC(=O)N(Cc2ccco2)C1 (stereo not given)	-1.25% (inactive)
O=C(Cn1nc(C(F)(F)F)c2c1CCCC2)NCc1ccco1	13.5% (inactive)
CN(Cc1cn[nH]c1-c1ccc(-c2ccccc2)cc1)CC1CCOCC1	3.47% (inactive)
COc1ccc2c(c1)c1c3n2CCN(C)C3=NCC1	7.69% (inactive)
CC(C)C(C(=O)NC1CCCC1)N(CC1CCCO1)C(=O)CNS(=O)(=O)c1ccccc1 (stereo not given)	12.5% (inactive)
CCCCC(=O)N(c1ccc(C)c(C)c1)C1C=CS(=O)(=O)C1 (stereo not given)	-16.1% (inactive)
COc1ccccc1N(CC(=O)NC1CCCC1)C(=O)c1csnn1	-23.1% (inactive)
